# PubChem BioAssay (Tox21)
# Inconclusive results are not listed. Entries that show only a call come without a potency. A number with no mark means an inactive call. Calls of active or inactive are those of the source. Unless noted, calls come from the whole dose curve; as a rule, active = well fitted curve in the direction sought with a large enough effect in the repeat runs; inconclusive = weak or mixed curves; inactive = no such curve, though single readings can be large; an effect the other way counts as inactive or inconclusive.
# What was measured:
# [1] = qHTS assay to identify small molecule agonists of the vitamin D receptor (VDR) signaling pathway - cell viability counter screen (AID 743224); note: series mostly up to about 63 µM; nearly all actives have a fitted effect of over 50% in size
# Summary of the method: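 In parallel with the bla FRET readout, cytotoxicity toward VDR-bla cells after 16 h compound exposure was assessed by CellTiter-Glo, with luminescence recorded after a 30 min room-temperature incubation.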
# [2] = qHTS assay to identify small molecule antagonists of the vitamin D receptor (VDR) signaling pathway - cell viability counter screen (AID 743225); note: nearly all actives have a fitted effect of over 50% in size
# Summary of the method: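 Viability counter screen run in the same wells as the beta-lactamase reporter assay: HEK 293T VDR-UAS-bla cells, 16 h compound exposure at 37C with 3 nM (final) 1-alpha,25-dihydroxyvitamin D3. CellTiter-Glo luminescence, 30 min, room temperature.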
# [3] = qHTS assay to identify small molecule agonists of the NFkB signaling pathway - cell viability counter screen (AID 1159515; calls by dose curve; note: series mostly up to about 61 µM; nearly all actives have a fitted effect of over 55% in size)
# Summary of the method: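 Plate 2,000 NFkB-bla ME-180 cells/well; incubate overnight. Add compounds, 5 hr at 37 C. Add FRET substrate, 1.5 hr RT. Add CellTiter-Glo, 30 min RT; read luminescence.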
# [4] = qHTS assay to identify small molecule agonists of the endoplasmic reticulum stress response signaling pathway (AID 1159516; active = well fitted activation curve with a large enough effect in the signal ratio in the repeat runs, not every such curve was filed as active; the % refers to the signal ratio)
# Summary of the method: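 Beta-lactamase expression from the ER stress response element in HeLa reporter cells is quantified with the LiveBLAzer B/G FRET substrate, read at 405 nm excitation after 2 hr at room temperature, following 5 hr compound treatment at 37 C.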
# [5] = qHTS assay to identify small molecule agonists of the endoplasmic reticulum stress response signaling pathway - cell viability counter screen (AID 1159517; calls by dose curve; note: series mostly up to about 61 µM; nearly all actives have a fitted effect of over 50% in size)
# Summary of the method: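 After overnight attachment, ESRE-bla HeLa cells were treated with Tox21 library compounds for 5 hr. CellTiter-Glo luminescence, read 30 min post-addition at room temperature, reported viability.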
# [6] = qHTS assay to identify small molecule antagonists of the retinoid-related orphan receptor gamma (ROR-gamma) signaling pathway - cell viability counter screen (AID 1159520); note: nearly all actives have a fitted effect of over 50% in size
# Summary of the method: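 Cytotoxicity was read from cellular ATP (CellTiter-Glo luminescence) after 16 hr at 37 C with 1 uM doxycycline induction. The inducer was added 2 hr after compound transfer to Tet-on ROR gamma CHO cells.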
# [7] = molecular target: Nuclear receptor ROR-gamma (Homo sapiens) (UniProt P51449); experiment: qHTS assay to identify small molecule antagonists of the retinoid-related orphan receptor gamma (ROR-gamma) signaling pathway (AID 1159521)
# Summary of the method: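 Luminescence readout (ONE-Glo, 30 min RT) after 16 h doxycycline induction; loss of signal scored as antagonism. CHO cells with TET-inducible RORγ and RORE-LUC reporter; compounds added 2 h before 1 uM final doxycycline.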
# [8] = qHTS assay to identify small molecule agonists of the AP-1 signaling pathway - cell viability counter screen (AID 1159525; calls by dose curve; note: nearly all actives have a fitted effect of over 55% in size)
# Summary of the method: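 Intracellular ATP by Cell Titer Glo luminescence (30 min, RT) in the same ME-180 AP-1-bla wells after the 5 h compound exposure at 37 °C. Normalised to tetra n-octyl ammonium bromide and DMSO controls.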
# [9] = qHTS assay to identify small molecule agonists of the AP-1 signaling pathway (AID 1159526; calls by dose curve)
# [10] = molecular target: Retinoic acid receptor RXR-alpha (Homo sapiens) (UniProt P19793); experiment: qHTS assay to identify small molecule agonists of the RXR signaling pathway (AID 1159527; calls by dose curve; note: nearly all actives have a fitted effect of over 35% in size)
# Summary of the method: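 Agonist mode; 9-cis retinoic acid positive control. HEK 293T UAS-bla reporter cells, 2% charcoal-stripped FBS, 16 hr compound exposure at 37 C/5% CO2. LiveBLAzer B/G FRET substrate 2 hr RT; ex 405, em 460/530 nm.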
# [11] = qHTS assay to identify small molecule agonists of the RXR signaling pathway - cell viability counter screen (AID 1159529)
# Summary of the method: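 Luminescence from CellTiter-Glo (30 min, RT) measured viability in the same wells as the beta-lactamase reporter readout. Cells: GeneBLAzer RXR-alpha HEK 293T, 2% charcoal-stripped FBS. Compound exposure 16 hr, 37 C.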
# [12] = qHTS assay to identify small molecule antagonists of the retinoid acid receptor (RAR) signaling pathway - cell viability counter screen (AID 1159551); note: nearly all actives have a fitted effect of over 35% in size
# Summary of the method: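 Viability of C3RL4 cells is quantified from ATP by luminescence after 6 h treatment at 37 C with compounds and 1 uM retinol.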
# [13] = qHTS assay to identify small molecule antagonists of the retinoic acid receptor (RAR) signaling pathway (AID 1159552; note: nearly all actives have a fitted effect of over 50% in size)
# Summary of the method: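 Luminescence from a RARE luciferase reporter in C3RL4 cells served as read-out. Cells received compounds together with 1 uM final retinol and incubated 6 hr at 37 C before detection reagent was added for 30 min at room temperature.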
# [14] = qHTS assay to identify small molecule agonists of the retinoic acid receptor (RAR) signaling pathway (AID 1159553); note: potency is the fitted concentration of half-maximal effect
# Summary of the method: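 Compounds dissolved in DMSO were pinned onto C3RL4 cells seeded the previous day, and plates were held 6 hr at 37 C. RARE-driven luciferase output was then read by luminescence.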
# [15] = qHTS assay to identify small molecule antagonists of the estrogen related receptor (ERR) signaling pathway from Tox21 library - cell viability counter screen (AID 1224834); note: nearly all actives have a fitted effect of over 30% in size
# Summary of the method: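 In this quantitative HTS format, ERR cells receive compounds in DMSO and are incubated for 17.5 h at 37 C. Live-cell protease activity is then detected with CellTiter-Fluor.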
# [16] = molecular target: Luciferin 4-monooxygenase (Photinus pyralis) (UniProt P08659); experiment: qHTS assay to identify small molecule inhibitors of firefly luciferase (AID 1224835); note: nearly all actives have a fitted effect of over 25% in size; note: potency is the fitted concentration of half-maximal effect; for activity change, negative = inhibition: series mostly up to about 120 µM
# Summary of the method: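 Inhibition of purified Photinus luciferase is measured by luminescence. Substrate levels (D-luciferin, ATP) sit at their KM values. Each compound is tested in a concentration series.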
# [17] = qHTS assay to identify small molecule agonists of the constitutive androstane receptor (CAR) signaling pathway - cell viability counter screen (AID 1224836); note: series mostly up to about 92 µM; nearly all actives have a fitted effect of over 45% in size
# Summary of the method: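 Viability read-out: CellTiter-Fluor fluorescence after 23 h compound exposure at 37 C/5% CO2 in double-stable HepG2-CYP2B6-hCAR cells, with PK11195 present at 0.75 uM final; compounds tested in 15-point titration.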
# [18] = qHTS assay to identify small molecule antagonists of the constitutive androstane receptor (CAR) signaling pathway - cell viability counter screen (AID 1224837); note: series mostly up to about 92 µM; nearly all actives have a fitted effect of over 45% in size
# Summary of the method: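 In quantitative HTS format, compounds at 15 concentrations were applied to HepG2 cells double-transfected with hCAR and CYP2B6-2.2kb under 50 nM CITCO stimulation; live-cell protease activity was read after 23 hr via CellTiter-Fluor.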
# [19] = molecular target: Nuclear receptor subfamily 1 group I member 3 (Homo sapiens) (UniProt Q14994); experiment: qHTS assay to identify small molecule antagonists of the constitutive androstane receptor (CAR) signaling pathway (AID 1224838); note: nearly all actives have a fitted effect of over 40% in size
# Summary of the method: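 CITCO-stimulated (50 nM final) HepG2 cells stably transfected with hCAR and CYP2B6-2.2kb luciferase were exposed to compounds at 15 concentrations for 24 h at 37 C/5% CO2. A luciferase reagent was added and luminescence recorded after 30 min.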
# [20] = molecular target: Nuclear receptor subfamily 1 group I member 3 (Homo sapiens) (UniProt Q14994); experiment: qHTS assay to identify small molecule agonists of the constitutive androstane receptor (CAR) signaling pathway (AID 1224839);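 note: HepG2 cells stably carrying human CAR and a CYP2B6 luciferase reporter; series mostly up to about 92 µM; nearly all actives have a fitted effect of over 15% in size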
# Summary of the method: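 Luminescence read-out (ONE-Glo, 30 min, room temperature) from double-stable HepG2-CYP2B6-hCAR cells exposed 24 h to 15-point compound series in presence of 0.75 uM PK11195 final.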
# Retinoic acid receptor RXR-alpha (Homo sapiens), sequence (P19793 whole entry, looked up): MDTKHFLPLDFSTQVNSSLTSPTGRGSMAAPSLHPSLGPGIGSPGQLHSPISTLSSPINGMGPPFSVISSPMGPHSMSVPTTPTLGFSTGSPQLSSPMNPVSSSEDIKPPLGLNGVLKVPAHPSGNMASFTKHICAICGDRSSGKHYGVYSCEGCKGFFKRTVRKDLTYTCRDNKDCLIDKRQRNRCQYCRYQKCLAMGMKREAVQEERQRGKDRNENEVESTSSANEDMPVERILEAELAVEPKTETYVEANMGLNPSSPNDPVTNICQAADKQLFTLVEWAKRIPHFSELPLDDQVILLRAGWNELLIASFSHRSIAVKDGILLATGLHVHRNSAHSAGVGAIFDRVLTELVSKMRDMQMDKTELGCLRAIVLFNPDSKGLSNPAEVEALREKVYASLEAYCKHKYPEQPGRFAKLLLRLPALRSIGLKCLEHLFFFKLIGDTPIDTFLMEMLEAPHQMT
# Luciferin 4-monooxygenase (Photinus pyralis), sequence (P08659 whole entry, looked up): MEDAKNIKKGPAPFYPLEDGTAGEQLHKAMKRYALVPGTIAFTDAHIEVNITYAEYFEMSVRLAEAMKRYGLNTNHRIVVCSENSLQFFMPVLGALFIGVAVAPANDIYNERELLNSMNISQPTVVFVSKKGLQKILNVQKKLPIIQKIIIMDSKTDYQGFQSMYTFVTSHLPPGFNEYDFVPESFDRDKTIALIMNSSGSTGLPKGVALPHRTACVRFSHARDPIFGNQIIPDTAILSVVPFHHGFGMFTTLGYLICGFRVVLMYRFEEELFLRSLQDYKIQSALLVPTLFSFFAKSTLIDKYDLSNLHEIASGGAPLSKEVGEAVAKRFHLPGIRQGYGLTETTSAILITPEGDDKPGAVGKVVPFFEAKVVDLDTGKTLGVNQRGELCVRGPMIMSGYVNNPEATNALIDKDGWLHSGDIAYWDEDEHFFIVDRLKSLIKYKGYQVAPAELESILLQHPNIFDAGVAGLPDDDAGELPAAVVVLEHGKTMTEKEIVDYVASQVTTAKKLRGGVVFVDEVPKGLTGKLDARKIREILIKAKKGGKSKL
# Nuclear receptor subfamily 1 group I member 3 (Homo sapiens), sequence (Q14994 whole entry, looked up): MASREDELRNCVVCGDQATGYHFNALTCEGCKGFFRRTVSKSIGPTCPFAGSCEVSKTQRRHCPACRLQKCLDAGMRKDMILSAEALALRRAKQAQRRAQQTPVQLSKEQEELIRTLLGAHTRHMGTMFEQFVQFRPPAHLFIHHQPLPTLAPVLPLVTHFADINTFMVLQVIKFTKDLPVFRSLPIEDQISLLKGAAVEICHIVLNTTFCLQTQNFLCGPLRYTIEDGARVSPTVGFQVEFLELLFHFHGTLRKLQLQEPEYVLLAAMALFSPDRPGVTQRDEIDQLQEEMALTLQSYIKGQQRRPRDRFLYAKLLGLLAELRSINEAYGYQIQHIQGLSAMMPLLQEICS
smiles,measurement,setting,value
C=CCn1cc[n+](C)c1,outcome,[1],inactive
same,outcome,[2],inactive
same,outcome,[3],inactive
same,Potency,[4],inactive
same,outcome,[5],inactive
same,outcome,[6],inactive
same,outcome,[7],inactive
same,outcome,[8],inactive
same,Potency,[9],inactive
same,Potency,[10],inactive
same,Potency,[11],inactive
same,outcome,[12],inactive
same,outcome,[13],inactive
same,Potency,[14],inactive
same,outcome,[15],inactive
same,Potency,[16],inactive
same,outcome,[17],inactive
same,outcome,[18],inactive
O=C(O)Cc1ccccc1Oc1ccc(Cl)cc1Cl,outcome,[1],inactive
same,outcome,[3],inactive
same,Potency,[4],inactive
same,outcome,[5],inactive
same,outcome,[6],inactive
same,outcome,[7],inactive
same,outcome,[8],inactive
same,Potency,[9],inactive
same,Potency,[10],inactive
same,Potency,[11],inactive
same,outcome,[12],inactive
same,outcome,[13],inactive
same,Potency,[14],inactive
same,outcome,[15],inactive
same,Potency,[16],inactive
same,outcome,[17],inactive
same,outcome,[18],inactive
COCc1nnc(-c2ccc[n+]([O-])c2)n1-c1c(Cl)c(Cl)cc2[nH]c(=O)c(=O)[nH]c12,outcome,[1],inactive
same,outcome,[2],inactive
same,outcome,[3],inactive
same,Potency,[4],inactive
same,outcome,[5],inactive
same,outcome,[6],inactive
same,outcome,[7],inactive
same,outcome,[8],inactive
same,Potency,[9],inactive
same,Potency,[10],inactive
same,Potency,[11],inactive
same,outcome,[12],inactive
same,outcome,[13],inactive
same,Potency,[14],inactive
same,outcome,[15],inactive
same,Potency,[16],inactive
same,outcome,[17],inactive
same,outcome,[18],inactive
C=CCCCCCCCCCCCCCC,outcome,[1],inactive
same,outcome,[2],inactive
same,outcome,[3],inactive
same,Potency,[4],inactive
same,outcome,[5],inactive
same,"activity, negative = cytotoxicity",[6],0.624% [at 19 µM]
same,"activity change, negative = inhibition",[7],-3.67% [at 19 µM]
same,"viability change, negative = cytotoxic",[8],0.684% [at 15.8 µM]
same,activation,[9],-3.84% [at 15.8 µM]
same,activation,[10],-0.752% [at 15.8 µM]
same,"activity change, negative = cytotoxicity",[11],-3.45% [at 15.8 µM]
same,"activity change, negative = cytotoxicity",[12],0.725% [at 19 µM]
same,"activity, negative = inhibition",[13],-7.34% [at 19 µM]
same,Potency,[14],inactive
same,"viability change, negative = cytotoxic",[15],3.18% [at 19 µM]
same,"activity change, negative = inhibition",[16],0.285% [at 23.6 µM]
same,"viability change, negative = cytotoxic",[17],7.15% [at 19 µM]
same,"activity, negative = inhibition",[19],6.03% [at 19 µM]
same,activation,[20],-0.195% [at 19 µM]
CC(=O)SC[C@@H](C)C(=O)N1CCC[C@H]1C(=O)N[C@@H](Cc1ccccc1)C(=O)O,outcome,[1],inactive
same,outcome,[2],inactive
same,outcome,[3],inactive
same,Potency,[4],inactive
same,outcome,[5],inactive
same,outcome,[6],inactive
same,outcome,[7],inactive
same,outcome,[8],inactive
same,Potency,[9],inactive
same,Potency,[10],inactive
same,Potency,[11],inactive
same,outcome,[12],inactive
same,outcome,[13],inactive
same,Potency,[14],inactive
same,outcome,[15],inactive
same,Potency,[16],inactive
same,outcome,[17],inactive
same,outcome,[18],inactive
O=S(=O)(O)c1cc(I)c(O)c2ncccc12,outcome,[1],inactive
same,outcome,[2],inactive
same,outcome,[3],inactive
same,Potency,[4],inactive
same,outcome,[5],inactive
same,outcome,[6],inactive
same,outcome,[7],inactive
same,outcome,[8],inactive
same,Potency,[9],inactive
same,Potency,[10],inactive
same,Potency,[11],inactive
same,outcome,[12],inactive
same,outcome,[13],inactive
same,Potency,[14],inactive
same,outcome,[15],inactive
same,Potency,[16],inactive
same,outcome,[17],inactive
same,outcome,[18],inactive
COc1ccc2cc(CCC(C)=O)ccc2c1,outcome,[1],inactive
same,outcome,[2],inactive
same,outcome,[3],inactive
same,Potency,[4],inactive
same,outcome,[5],inactive
same,outcome,[6],inactive
same,outcome,[7],inactive
same,outcome,[8],inactive
same,Potency,[9],inactive
same,Potency,[10],inactive
same,Potency,[11],inactive
same,outcome,[12],inactive
same,outcome,[13],inactive
same,Potency,[14],3.35 µM (active)
same,outcome,[15],inactive
same,Potency,[16],13.8 µM (active)
same,outcome,[17],inactive
same,outcome,[18],inactive
CCN(CC)CC(=O)Oc1ccc(NC(C)=O)cc1,outcome,[1],inactive
same,outcome,[2],inactive
same,outcome,[3],inactive
same,Potency,[4],inactive
same,outcome,[5],inactive
same,outcome,[6],inactive
same,outcome,[7],inactive
same,outcome,[8],inactive
same,Potency,[9],inactive
same,Potency,[10],inactive
same,Potency,[11],inactive
same,outcome,[12],inactive
same,outcome,[13],inactive
same,Potency,[14],inactive
same,outcome,[15],inactive
same,Potency,[16],inactive
same,outcome,[17],inactive
same,outcome,[18],inactive
same,Potency,[20],inactive
